MITF inh: blocks MITF activity | 37,000 compounds, 0.28% hits | TRPM1 promoter luciferase, luminescence, 24 h | AID 2240 | inhibition, % (no concentration beside the values); in the data active = inhibition above about 85%; inconclusive = no clear call, values can overlap the other calls; inactive = below about 68%;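 note: human melanocyte line stably carrying TRPM1 promoter luciferase reporter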
Hedgehog inh: Sonic Hedgehog pathway inhibition | Shh-LIGHT2 Gli-luciferase reporter, 30 h | inhibition, % (no concentration beside the values) | 22,000 compounds, 2.1% hits;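 active = mean inhibition across valid replicates above about 65%, limit read from the data; inconclusive = mean under the limit, yet half or more replicates past it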;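 note: pathway switched on by Shh-conditioned medium diluted 1 in 25 in low serum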
NOMO-1 viab: STK33 inhibitor candidate reducing NOMO-1 cell viability. NOMO-1 AML viability, CellTiter-Glo luminescence, 72 h. inhibition, % (concentration not given with the values). 37,000 compounds, 7.5% hits. AID 2330; in the data active = inhibition above about 80%; inconclusive = no clear call, values can overlap the other calls
PD-1 reversal: reversal of PD-1 mediated T-cell inhibition | activation, % (no concentration beside the values) | 29,000 tested, under 10 active | primary human CD4 T cells, PD-L1 beads, CellTiter-Glo 96 h; call rule not given here
A number is an active result; – = inactive; ? = inconclusive; · = no result shown. A selection: hits, their analogues and other compounds. The true share with any hit is near 8.1%.

SMILES	MITF inh	Hedgehog inh	NOMO-1 viab	PD-1 reversal
OC[C@H]1O[C@@H](Oc2ccc3c(c2)OC[C@H]2c4cc5c(cc4O[C@@H]32)OCO5)[C@H](O)[C@@H](O)[C@@H]1O	–	–	–	–
COC(=O)c1cccc(NC(=O)CN(c2ccc(Cl)c(C(F)(F)F)c2)S(C)(=O)=O)c1C	–	·	142.4	–
CCCc1cc(=O)[nH]c(SCC(=O)Nc2ccc3c(c2)OCCO3)n1	–	·	–	·
C[C@@H]1CCCCO[C@H](CN(C)C(=O)Nc2cccc3ccccc23)[C@@H](C)CN([C@H](C)CO)C(=O)c2cc(NS(=O)(=O)c3ccccc3)ccc2O1	–	·	–	–
CS(=O)(=O)N(CC(=O)Nc1ccc(Cl)c(C(F)(F)F)c1)c1cccc(C(F)(F)F)c1	–	·	?	–
COc1ccc(NC(=O)Nc2cccc3c2O[C@H](CN(C)Cc2ccc(C(=O)Nc4ccccc4N)cc2)[C@H](C)CN([C@@H](C)CO)C3=O)cc1	–	·	127	–
COc1cccc2c1C(c1ccc3c(c1O)C(=O)CC(C)C3O)OC2=O (centres undefined)	–	–	–	–
CCc1ccc(-n2c(N)c(C(=O)OC)c3nc4ccccc4nc32)cc1	–	–	–	–
C[C@@H]1CN([C@@H](C)CO)C(=O)c2cccc(NC(=O)NC3CCCCC3)c2O[C@@H]1CN(C)S(=O)(=O)c1ccc(Cl)cc1	–	–	–	·
C[C@H]1CN([C@@H](C)CO)C(=O)Cc2cc(NC(=O)CCCCCC(=O)Nc3ccccc3N)ccc2O[C@H]1CN(C)CC1CCCCC1	–	·	138	–
CCCCCCCC(=O)CCc1ccc(O)c(OC)c1	·	–	·	·
C[C@H](CO)N1C[C@H](C)[C@@H](CN(C)Cc2ccc(-c3ccccc3)cc2)Oc2ccc(NC(=O)Nc3ccc(C(F)(F)F)cc3)cc2C1=O	–	–	122	–
C[C@H]1CN([C@@H](C)CO)C(=O)Cc2cc(NC(=O)Nc3ccccc3)ccc2O[C@@H]1CN(C)CC1CCCCC1	–	–	101.4	–
COc1ccc(-n2c(CC#N)nnc2SCc2c(C)c(C)c(C)c(C)c2C)cc1	–	–	102	–
C[C@H]1CN([C@@H](C)CO)C(=O)c2cccc(NC(=O)NC3CCCCC3)c2O[C@H]1CN(C)S(=O)(=O)c1ccc(Cl)cc1	–	112	98	–
CCCCC/C=C/C(=O)CCc1ccc(O)c(OC)c1	–	–	118.0	–
N#CC1=C(N)Oc2c(sc3ccccc23)C1c1ccccc1OC(=O)c1ccccc1Cl (centres undefined)	–	–	114.8	–
COc1ccc(CN2C(=O)C(O)(CC(=O)c3c(C)n[nH]c3C)c3ccccc32)cc1OC (centres undefined)	–	·	–	–
Cc1ccc([N+](=O)[O-])cc1NC(=O)CSc1nnc(-c2ccncc2)n1-c1ccccc1	–	·	–	·
COc1ccc(S(=O)(=O)Nc2ccc3c(c2)CC(=O)N([C@H](C)CO)C[C@H](C)[C@H](CN(C)Cc2ccc(Cl)c(Cl)c2)O3)cc1	–	·	98	·
COc1cc(O)c2c(c1)O[C@H](c1ccc(O)c(O)c1)[C@@H](OC(C)=O)C2=O	–	–	–	–
CC1(C)CCc2cc(C3SCCS3)ccc2O1	–	–	–	–
NC(=O)CN1C(=O)C(O)(CC(=O)c2ccc(Cl)cc2Cl)c2ccccc21 (centres undefined)	–	·	–	·
CC(=O)Nc1ccc(NC(=O)CN(c2ccc(Cl)c(C(F)(F)F)c2)S(C)(=O)=O)cc1	–	·	99.2	–
C[C@H]1CN([C@@H](C)CO)C(=O)Cc2cc(N(C)C)ccc2O[C@@H]1CN(C)Cc1ccc(C(=O)Nc2ccccc2N)cc1	–	·	140	–
